93 compounds from PubChem BioAssay AID504332 (National Center for Advancing Translational Sciences (NCATS), 2011) can be followed below.

About 31,000 (8.9%) of roughly 350,000 compounds were called active. Not shown: some 15% with an inconclusive outcome. Calls follow the shape of the dose curve; as a rule, active = well fitted inhibition curve with a large enough effect; inconclusive = small, poorly fitted or top-dose-only effect; inactive = no such curve, though single readings can be large or run the other way. The entries come from a sample that favours actives as a whole. A call without a number means that no potency is given here.
Potency is read from the fitted curve at half-maximal effect.

Chain of Histone-lysine N-methyltransferase EHMT2 (Homo sapiens) (Q96KQ7 913-1193 limits assumed): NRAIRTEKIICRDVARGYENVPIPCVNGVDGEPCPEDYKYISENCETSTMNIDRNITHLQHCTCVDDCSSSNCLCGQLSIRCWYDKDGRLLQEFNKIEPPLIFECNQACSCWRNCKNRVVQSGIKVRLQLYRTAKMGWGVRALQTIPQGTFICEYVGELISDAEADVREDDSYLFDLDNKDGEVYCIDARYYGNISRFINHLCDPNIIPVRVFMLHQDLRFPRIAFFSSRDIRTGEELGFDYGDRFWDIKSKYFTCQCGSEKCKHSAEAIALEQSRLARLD

The test deals with Histone-lysine N-methyltransferase EHMT2 (Homo sapiens) (UniProt Q96KQ7). The test can be described thus: qHTS Assay for Inhibitors of Histone Lysine Methyltransferase G9a. Also: nearly all actives have a fitted effect of over 75% in size. Conditions: G9a H3K9 monomethylation, AlphaScreen, 2 h; series mostly up to 59 µM. An outline of the steps:
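G9a (20 nM) preincubated 15 min RT with compounds, then 500 nM biotinylated H3K9 peptide and 20 uM SAM added; 2 h RT reaction. Monomethyl-H3K9 product detected by AlphaScreen with anti-H3K9me1 antibody, streptavidin donor and anti-rabbit IgG acceptor beads.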
For the compound `C/C(=N\NC(=O)c1ccoc1C)c1ccccc1O`, the Potency result was “inactive”.
With `COc1ccc(Cn2c(C(=O)O)c(CNCCc3cccs3)c3ccc(OC)cc32)cc1`, the Potency entry was “inactive”.
In the case of `Cc1cccc(NS(=O)(=O)c2cccc(C(=O)NNC(=O)c3ccccc3O)c2)c1`, the activity, negative = inhibition is 56.9% [at 12.7 µM] (inactive).
`CCCN(C(=O)Cn1ncc2c([nH]c3ccc(C)cc32)c1=O)c1ccccc1C`: the Potency entry was “inactive”.
On the same count and under the same terms, in the case of `CCN(CC)C(=O)CSc1nc2ccsc2c(=O)n1Cc1ccccc1Cl` it was “inactive”; in that of `COc1ccc(OC)c2[nH]c(=O)c(CCNC(=O)C(=O)c3c[nH]c4ccccc34)cc12`, 50.1 µM (active).
Still for that read-out and setting: the entry for `CCOc1ccc(-n2c(C)nc3c(cnn3-c3ccc(C)cc3)c2=O)cc1` is “inactive”.
Still for that read-out and setting: the entry for `COc1ccc(-c2nc(Cn3c(=O)cc(C)c4c(C)nn(-c5ccccc5)c43)c(C)o2)c(OC)c1` is “inactive”.
`CC(NS(=O)(=O)c1ccc(Cl)cc1)C(=O)Nc1ccc2c(c1)OCCO2` (stereo not drawn): the activity, negative = inhibition is 15.8% [at 102 µM] (inactive).
Still for that read-out and setting: in the case of `COc1ccc(/C=N/NS(=O)(=O)c2ccc(NC(C)=O)cc2)cc1` it was 0.351% [at 102 µM] (inactive).
As for `Cc1cc(O)c(NC(=O)c2ccc(C)c([N+](=O)[O-])c2)cc1C`, the Potency result is “inactive”.
With `CC(C)c1cc(C(=O)O)n[nH]1`, the Potency is 44.7 µM (active).
On the same count and under the same terms, in the case of `COc1cccc(COC(=O)C2CCN(S(=O)(=O)c3ccc(Cl)cc3)CC2)c1OC` it was “inactive”; in that of `C=CCn1c(C23CC4CC(CC(C4)C2)C3)n[nH]c1=S`, 3.16 µM (active); in that of `CC(C)c1ccc(NC(=O)Cn2c3ncccc3c(=O)n2-c2ccccc2)cc1`, “inactive”.
The same measure, in the same setting: in the case of `Cc1c(C=O)c2ccccc2n1CCOc1ccccc1` it was “inactive”; in that of `C=CCNC(=S)NNC(=O)COc1c(Cl)cc(Cl)cc1Cl`, 8.91 µM (active).
Still for that read-out and setting: the entry for `O=C(/C=C/c1c(Cl)cccc1Cl)NCc1ccccc1` is “inactive”; for `Cc1cc(NCc2ccco2)n2c(nc3ccccc32)c1C#N` it is “inactive”.
As to `COc1ccc(NC(=O)C(=O)NCC(=O)Nc2cccc(C(F)(F)F)c2)cc1`, the activity, negative = inhibition was 2.22% [at 102 µM] (inactive).
For the compound `Cc1cccc(N2CCN(Cc3c(C)n(C)n(-c4ccccc4)c3=O)CC2)c1C`, the activity, negative = inhibition was 11.6% [at 12.7 µM] (inactive).
Take `COc1ccc(-n2c(C)csc2=S)cc1`: the Potency result was “inactive”.
`N#Cc1c(C(F)(F)F)cc(-c2ccc(Cl)cc2)nc1SCC(=O)O`: the Potency result was “inactive”.
As for `CCCCc1nn2c(=O)cc(COC(=O)c3ccc(NC(=O)c4ccccc4C)cc3)nc2s1`, the Potency entry is “inactive”.
For `COc1cc(C(=O)N2CCN(C)CC2)cc(OC)c1OC`, the Potency result is “inactive”.
Take `O=C(NN=C1CCC(=NNC(=O)c2cccnc2)CC1)c1cccnc1`: the Potency is 17.8 µM (active).
In the case of `Cc1ccc2nc(-c3ccc(NC(=O)CN(C)S(=O)(=O)c4ccccc4)cc3)sc2c1`, the Potency entry is “inactive”.
On to `Cc1[nH]c2ccccc2c1/C=C(/C#N)C(=O)NC(C)C`, for which the activity, negative = inhibition was 6.08% [at 102 µM] (inactive).
Take `CCN(CC)S(=O)(=O)c1nnc(NC(=O)COc2ccccc2Cl)s1`: the Potency is 2.82 µM (active).
Turning to `Cc1ccc(C)n1C(Cc1ccccc1)C(=O)O` (stereo not drawn), the Potency is 35.5 µM (active).
The same measure, in the same setting: in the case of `O=C1c2cccc3cc(Br)cc(c23)C(=O)N1Nc1ccccc1` it was “inactive”; in that of `Cc1cccnc1NC(=O)CSc1nnc(COc2ccc(C(C)C)cc2)n1C`, “inactive”.
Take `O=C(C1=C(O)C(=O)N(c2ncccn2)C1c1cccs1)c1ccco1` (stereo not drawn): the Potency was 10 µM (active).
On to `COc1ccc(C(C)NC(=O)C2CCCC2)cc1` (stereo not drawn), for which the activity, negative = inhibition is 49.3% [at 102 µM] (inactive).
On to `O=C(Nc1ccc(S(=O)(=O)NCC2CCCO2)cc1)c1ccc(F)cc1` (stereo not drawn), for which the Potency entry is “inactive”.
On to `CCOc1ccc(/C=C(\C#N)c2nc3ccccc3c(=O)[nH]2)cc1OC`, for which the Potency result was “inactive”.
Still for that read-out and setting: in the case of `COc1ccc(C2Sc3ccccc3NC3=C2C(=O)c2ccccc23)c(OC)c1OC` (stereo not drawn) it was 11.2 µM (active); in that of `COc1ccc(-c2nnc(SCC(=O)Nc3cccnc3Cl)n2C)cc1`, 20 µM (active); in that of `COc1cccc2sc(Nc3nc(C)c(C(C)=O)s3)nc12`, “inactive”.
Still for that read-out and setting: in the case of `COc1ccc(S(=O)(=O)c2c[nH]c(=S)[nH]c2=O)cc1Cl` it was 79.4 µM (active); in that of `CCOc1ccc(NC(=O)c2cnn(-c3ccccc3)c2-n2cccc2)cc1`, “inactive”.
Turning to `CCS(=O)(=O)N1Cc2ccccc2CC1C(=O)Nc1nc2ccc(F)cc2s1` (stereo not drawn), the Potency is 31.6 µM (active).
`COc1ccc(CC2c3cc(OC)c(OC)cc3CC[N+]2(C)CCC(=O)OCCCCCOC(=O)CC[N+]2(C)CCc3cc(OC)c(OC)cc3C2Cc2ccc(OC)c(OC)c2)cc1OC` (stereo not drawn): the activity, negative = inhibition is 7.6% [at 12.7 µM] (inactive).
For `COc1ccc(NC(=O)C2CCCN(S(=O)(=O)c3c(C)[nH]c(=O)[nH]c3=O)C2)c(OC)c1` (stereo not drawn), the Potency entry was “inactive”.
The same measure, in the same setting: in the case of `COc1ccc(N2CCN(C3CCCCC3NS(=O)(=O)c3ccccc3)CC2)cc1` (stereo not drawn) it was 22.4 µM (active); in that of `CCOC(=O)c1c(NC(=O)c2ccc(S(=O)(=O)N(CC)CC)cc2)sc2c1CCCCC2`, “inactive”.
As to `Cc1nn(CC(=O)N/N=C/c2ccc(F)cc2)c(C)c1[N+](=O)[O-]`, the activity, negative = inhibition is -0.915% [at 102 µM] (inactive).
Consider `CCN(C(=O)COC(=O)c1sccc1C)c1c(N)n(Cc2ccccc2)c(=O)[nH]c1=O`, for which the activity, negative = inhibition is 4.77% [at 0.501 µM] (inactive).
Consider `Cc1ccccc1OCC(=O)N(Cc1cccc(F)c1)C1CCS(=O)(=O)C1` (stereo not drawn), for which the Potency result is “inactive”.
As to `O=C(O)c1ccc(CSc2nc3cccnc3n2Cc2cccc(F)c2)cc1`, the Potency entry is “inactive”.
For the compound `Nc1nc(SCC(=O)Nc2ccc(Cl)cc2C(F)(F)F)n[nH]1`, the activity, negative = inhibition is -3.97% [at 102 µM] (inactive).
On to `Cc1ccc([N+](=O)[O-])c(OCCCNCC(C)O)c1` (stereo not drawn), for which the Potency was 12.6 µM (active).
In the case of `COCCNC(=O)CSc1nc(-c2ccccc2)[nH]c1-c1ccc(C)cc1`, the Potency entry is “inactive”.
Same read-out and setting: in the case of `CCCCn1c(N)c(N(CC(C)C)C(=O)c2cccc(S(=O)(=O)N3CCN(C(C)=O)CC3)c2)c(=O)[nH]c1=O` it was “inactive”.
`Cc1nnc(SCC(=O)NCc2ccccc2Cl)c2nn(-c3ccccc3)c(C)c12`: the Potency entry is “inactive”.
In the case of `NC(=O)C1CCN(C(=O)c2ccc(F)c(S(=O)(=O)N3CCOCC3)c2)CC1`, the activity, negative = inhibition was 2.82% [at 2.33 µM] (inactive).
On the same count and under the same terms, the figure for `COc1ccccc1-c1oc2ccccc2c1C#CCCCCO` is 7.94% [at 0.501 µM] (inactive).
As to `Cn1c(=O)c2c(nc(SCC(=O)Nc3ccc(F)cc3)n2Cc2ccc(Cl)cc2)n(C)c1=O`, the Potency result is “inactive”.
For `Cc1cc(C(=O)Nc2cccc(C(F)(F)F)c2)c2c(C)nn(-c3cccc(F)c3)c2n1`, the Potency entry is “inactive”.
Same read-out and setting: in the case of `Cc1ccc(-c2nc3cccc(C)n3c2Nc2ccc3c(c2)OCCO3)cc1` it was 12.6 µM (active); in that of `O=c1[nH]c2ccc(S(=O)(=O)N3CCCC3)cc2[nH]1`, “inactive”; in that of `CCc1ccc2c(c1)C(c1ccc([N+](=O)[O-])cc1)=NNC(c1ccccc1)=N2`, “inactive”.
As to `N/C(=N\OC(=O)/C=C/c1ccccc1)c1ccc(Br)cc1`, the activity, negative = inhibition is 23.4% [at 102 µM] (inactive).
Turning to `Cc1ccc2oc(C(=O)N3CCN(C)C[C@@H]3C(C)C)c(C)c2c1`, the activity, negative = inhibition is 45.1% [at 102 µM] (inactive).
`CNC(=S)N1CCN(c2ccccn2)CC1`: the Potency result was “inactive”.
Regarding `Fc1ccc(-c2ccc(-c3nn4c(-c5ccco5)nnc4s3)o2)cc1`, the Potency was 15.8 µM (active).
Same read-out and setting: the entry for `CCOC(=O)C1=C(C)NC(=O)NC1c1ccccc1` (stereo not drawn) is “inactive”.
For the compound `COc1cccc(C(=O)Nc2ccc3nc4n(c(=O)c3c2)CCCCC4)c1`, the Potency entry is “inactive”.
Turning to `Cc1oc(-c2ccccc2)nc1Cn1c(SCc2cccc(C(F)(F)F)c2)nc2cccnc21`, the Potency entry was “inactive”.
For `COc1cc(OC)c(NC(=O)N2CC3CCCN3c3ccccc32)cc1Cl` (stereo not drawn), the Potency was 8.91 µM (active).
Still for that read-out and setting: the entry for `CCN(CC)C(=O)CN(c1cccc([N+](=O)[O-])c1)S(=O)(=O)c1ccccc1` is “inactive”; for `Cc1cccc(NC(=S)Nc2ccc(Br)cc2)c1` it is “inactive”.
Still for that read-out and setting: in the case of `CC(=O)c1ccc(N2CCN(C(=O)c3ccc(Cl)c(S(=O)(=O)NC4CC4)c3)CC2)c(F)c1` it was “inactive”; in that of `COc1ccc(C2=NC3(CCCCC3)N(CC(=O)Nc3ccc(C(C)C)cc3)C2=O)cc1`, “inactive”; in that of `O=C(Nc1cc(-c2nc3ccccc3o2)ccc1Cl)c1cc([N+](=O)[O-])ccc1N1CCOCC1`, “inactive”.
Turning to `Cc1cc(C)cc(NC(=O)N2CCCCCCC2)c1`, the Potency result was “inactive”.
Consider `Cn1cc(CCC(=O)NCc2ccc3c(c2)OCO3)c2ccccc21`, for which the Potency is 25.1 µM (active).
`Cc1cc(=O)n2nc(N3CCCC(C(=O)NCCC4=CCCCC4)C3)sc2n1` (stereo not drawn): the activity, negative = inhibition was 4.22% [at 12.7 µM] (inactive).
As for `Cc1ccc(NC(=S)Nc2ccc(F)cc2)cc1`, the Potency entry is “inactive”.
Still for that read-out and setting: the entry for `COC(=O)c1cccc(Cn2nnc3sc4c(c3c2=O)CCC(C(C)(C)C)C4)c1` (stereo not drawn) is “inactive”; for `Cc1cc2c(cc3c(SCc4cccc(Cl)c4)nnc(C)n32)o1` it is 7.08 µM (active).
`Cn1c(S(=O)(=O)O)nc2ccccc21`: the Potency result is “inactive”.
For the compound `CCc1ccc(S(=O)(=O)Nc2ccc(C)c(NS(C)(=O)=O)c2)cc1`, the activity, negative = inhibition was -16.3% [at 102 µM] (inactive).
As to `Cc1cc(C)c(-c2n[nH]c3c2C(c2ccccc2F)N(CCO)C3=O)c(O)c1` (stereo not drawn), the Potency entry is “inactive”.
As to `O=C(NCCOCc1ccc(Cl)cc1)c1ncn[nH]1`, the Potency result is “inactive”.
Take `COc1ccc(NC(=O)CSc2nnc(-c3nnn(-c4ccc(F)cc4)c3C)o2)cc1`: the Potency result was “inactive”.
Still for that read-out and setting: in the case of `COc1ccc(NC(=O)c2cc3cc(C)ccc3n2C)cc1` it was “inactive”.
With `Cc1ccccc1CNC(=O)CSc1nnc(C)c2c(C)n(-c3ccccc3)nc12`, the Potency result was “inactive”.
On the same count and under the same terms, in the case of `COc1ccc(OCC(=O)NNC(=O)c2cccc(C)c2)cc1` it was “inactive”.
Consider `CCOC(=O)N1CCN(C(=O)Cc2ccc(-n3c(=S)[nH]c4ccccc4c3=O)cc2)CC1`, for which the Potency is 44.7 µM (active).
Same read-out and setting: the entry for `O=C(c1ccccc1)c1ccc(OC(=O)N2CCCC2)cc1` is “inactive”; for `COc1ccc(NC(=O)Cn2c(=O)n(CCC(C)C)c(=O)c3cccnc32)cc1Cl` it is “inactive”.
Take `O=C(OCC(=O)N1CCCC1)c1ccc(Cl)nc1`: the Potency entry was “inactive”.
